Laboratory results: PubChem BioAssay (Tox21)
Inconclusive results are not listed. Active and inactive are the calls of the source. Unless noted, calls follow the shape of the dose curve; as a rule, active = well fitted curve in the direction sought with a large enough effect in the repeat runs; inconclusive = weak or mixed curves; inactive = no such curve, though single readings can be large; an effect the other way counts as inactive or inconclusive. Where a SMILES comes first, the peptide text is derived from it. [ ]: non-standard residue; d: D form. pGlu = O=C1CC[C@@H](C(=O)O)N1

Experiments:
[1] = qHTS assay to identify small molecule antagonists of the estrogen receptor alpha (ER-alpha) signaling pathway using the BG1 cell line in the presence of 0.1 nM 17-beta-estradiol - cell viability counter screen (AID 1259241); also: nearly all actives have a fitted effect of over 40% in size
How it was run: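 In this screen, hormone-deprived VM7Luc4E2 cells were seeded at 4,000 per well, dosed with compound and 0.1 nM estradiol final, and incubated 22 hr at 37C and 5% CO2; fluorogenic live-cell protease signal reported viability.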

[2] = target: Estrogen receptor (Homo sapiens) (UniProt P03372); test: qHTS assay to identify small molecule antagonists of the estrogen receptor alpha (ER-alpha) signaling pathway using the BG1 cell line in the presence of 0.1 nM 17-beta-estradiol (AID 1259244); also: nearly all actives have a fitted effect of over 50% in size
Chain of Estrogen receptor (Homo sapiens) (P03372 whole entry, looked up): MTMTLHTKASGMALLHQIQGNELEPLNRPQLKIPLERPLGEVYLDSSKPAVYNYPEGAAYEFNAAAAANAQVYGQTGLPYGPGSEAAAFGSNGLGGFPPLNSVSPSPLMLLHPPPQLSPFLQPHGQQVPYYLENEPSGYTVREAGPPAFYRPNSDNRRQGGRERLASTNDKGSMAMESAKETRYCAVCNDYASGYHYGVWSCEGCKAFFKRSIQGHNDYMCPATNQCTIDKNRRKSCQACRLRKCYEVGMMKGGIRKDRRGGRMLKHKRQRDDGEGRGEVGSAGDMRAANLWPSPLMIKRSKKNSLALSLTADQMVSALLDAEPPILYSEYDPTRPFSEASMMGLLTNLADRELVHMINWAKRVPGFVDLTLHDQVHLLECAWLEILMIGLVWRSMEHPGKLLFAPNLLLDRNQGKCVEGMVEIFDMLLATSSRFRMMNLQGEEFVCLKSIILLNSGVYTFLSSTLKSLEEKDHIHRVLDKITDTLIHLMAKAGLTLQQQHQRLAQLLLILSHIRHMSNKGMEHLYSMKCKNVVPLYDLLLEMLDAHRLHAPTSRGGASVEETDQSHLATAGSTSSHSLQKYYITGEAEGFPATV
How it was run: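 VM7Luc4E2 cells (endogenous full-length ER-alpha, stable 4xERE-luciferase) were grown 5 days in phenol red-free medium with charcoal-stripped FBS, then exposed 22 h at 37C to compounds plus 0.1 nM (final) 17beta-estradiol; ONE-Glo luminescence read-out.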

[3] = qHTS assay to identify small molecule HDAC inhibitors (AID 1259364); also: top concentration of the series differs between compounds; nearly all actives have a fitted effect of over 45% in size
How it was run: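 Wild-type HCT-116 cells were plated overnight, exposed to compounds for 2 h at 37 °C, then given HDAC-Glo class I/II luminogenic reagent for 30 min at room temperature before luminescence was read.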

[4] = qHTS assay to identify small molecule HDAC inhibitors - cell viability counter screen (AID 1259365); also: series mostly up to about 92 µM; nearly all actives have a fitted effect of over 50% in size
How it was run: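 Measured quantity is CellTiter-Glo luminescence from wild-type HCT-116 cells after compound incubation of 2hr at 37C, 5% CO2; reagent developed 30min at room temperature.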

[5] = qHTS assay to identify small molecule agonists of the sonic hedgehog signaling (Shh) pathway - cell viability counter screen (AID 1259366); also: nearly all actives have a fitted effect of over 50% in size
How it was run: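 In quantitative high-throughput format, 3T3 Gli1-Luc cells were exposed to compounds for 24hr and multiplexed for viability using CellTiter-Fluor, incubated 1hr at 37C before the fluorescence read.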

[6] = qHTS assay to identify small molecule antagonists of the sonic hedgehog signaling (Shh) pathway - cell viability counter screen (AID 1259367); also: nearly all actives have a fitted effect of over 55% in size
How it was run: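 Cells: 3T3 Gli1-Luc, 2,000/well, 4 hr pre-incubation. Compounds in DMSO, then conditioned medium. Incubation 24 hr, 37C, 5% CO2. CellTiter-Fluor at 23 hr, 1 hr, fluorescence.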

[7] = qHTS assay to identify small molecule agonists of the sonic hedgehog signaling (Shh) pathway (AID 1259368; calls by dose curve; also: series mostly up to about 92 µM; nearly all actives have a fitted effect of over 15% in size)
How it was run: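 NIH/3T3-derived 3T3Gli1-Luc cells carrying a stably integrated Gli1 response element–firefly luciferase reporter were plated, left 4 hr at 37 C, then given compounds in DMSO for 24 hr. Luminescence was read 30 min after adding luciferase reagent.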

[8] = qHTS assay to identify small molecule antagonists of the sonic hedgehog signaling (Shh) pathway (AID 1259369; calls by dose curve; also: nearly all actives have a fitted effect of over 45% in size)
How it was run: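 NIH/3T3-derived 3T3Gli1-Luc cells with stably integrated Gli1-Luc reporter were preincubated 4hr at 37 C, then given compounds in DMSO plus Shh conditioned medium and incubated 24hr. Firefly luciferase luminescence read after 30min reagent at room temperature.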

[9] = target: Estrogen receptor beta (Homo sapiens) (UniProt Q92731); test: qHTS assay to identify small molecule agonists of the estrogen receptor beta (ER-beta) signaling pathway (AID 1259377; active = well fitted activation curve with a large enough effect in the signal ratio in the repeat runs, not every such curve was filed as active; the % refers to the signal ratio)
Chain of Estrogen receptor beta (Homo sapiens) (Q92731 whole entry, looked up): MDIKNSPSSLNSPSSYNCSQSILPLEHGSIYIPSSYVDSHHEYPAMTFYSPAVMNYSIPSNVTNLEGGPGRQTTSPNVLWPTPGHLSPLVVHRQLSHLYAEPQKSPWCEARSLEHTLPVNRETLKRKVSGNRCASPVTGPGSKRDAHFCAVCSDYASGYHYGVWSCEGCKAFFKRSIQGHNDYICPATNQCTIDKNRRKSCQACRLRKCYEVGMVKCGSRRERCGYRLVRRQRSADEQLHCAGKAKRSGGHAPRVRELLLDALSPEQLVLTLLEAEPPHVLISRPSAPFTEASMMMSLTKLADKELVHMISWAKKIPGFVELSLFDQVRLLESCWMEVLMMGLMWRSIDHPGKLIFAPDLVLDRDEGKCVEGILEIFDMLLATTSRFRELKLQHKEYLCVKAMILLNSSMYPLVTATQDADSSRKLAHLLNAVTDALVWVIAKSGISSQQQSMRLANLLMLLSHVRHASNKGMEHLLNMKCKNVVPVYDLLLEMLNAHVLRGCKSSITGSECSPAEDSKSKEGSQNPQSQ
How it was run: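 Reporter cells (HEK293T, ER-beta-UAS-bla) receive compounds or DMSO after a 6 hr pre-incubation. They then incubate 16 hr at 37C/5% CO2, and fluorescence from LiveBLAzer B/G substrate is measured after 2 hours at room temperature.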

[10] = target: Estrogen receptor beta (Homo sapiens) (UniProt Q92731); test: qHTS assay to identify small molecule antagonists of the estrogen receptor beta (ER-beta) signaling pathway (AID 1259378; active = well fitted inhibition curve with a large enough effect in the signal ratio in the repeat runs, not every such curve was filed as active; the % refers to the signal ratio)
How it was run: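 Antagonist mode: compounds added to beta-lactamase reporter HEK293T ER-beta-UAS cells stimulated with E2 (1nM final), 16 hr at 37C. LiveBLAzer B/G FRET substrate, 2 hours room temperature, fluorescence read-out.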

[11] = qHTS assay to identify small molecule agonists of the androgen receptor (AR) signaling pathway in the presence of an antagonist - cell viability counter screen (AID 1259379); also: series mostly up to about 92 µM; nearly all actives have a fitted effect of over 25% in size
How it was run: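 MDA-kb2 human breast carcinoma cells (stable MMTV-luciferase, AR/GR responsive) were seeded 3,000 cells/well, pre-incubated 5 hr at 37C without CO2, then given 3.0uM nilutamide and compounds at 15 concentrations for 16 hr. Viability was read by CellTiter-Fluor fluorescence.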

[12] = qHTS assay to identify small molecule agonists of the estrogen receptor beta (ER-beta) signaling pathway - cell viability counter screen (AID 1259380); also: nearly all actives have a fitted effect of over 30% in size
How it was run: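 ER-beta-UAS-bla HEK293T cells in medium with 2% charcoal-stripped FBS were preincubated 6 hr at 37C, dosed with compound in DMSO for 16 hr, then after the bla read, CellTiter-Glo was added for 30 min at room temperature; luminescence recorded.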

[13] = qHTS assay to identify small molecule antagonists of the estrogen receptor beta (ER-beta) signaling pathway - cell viability counter screen (AID 1259382);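 also: HEK293T cells carrying ER-beta-UAS-bla reporter stimulated with estradiol; series mostly up to about 92 µM; nearly all actives have a fitted effect of over 55% in size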
How it was run: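 ER-beta-UAS-bla HEK293T cells (2,000/well, 2% charcoal-stripped FBS) were pre-incubated 6 hr at 37C, then given compound plus 1nM final 17-beta-estradiol for 16 hr. Viability was read in the same wells by CellTiter-Glo luminescence after 30 min at room temperature.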

[14] = target: Estrogen receptor (Homo sapiens) (UniProt P03372); test: qHTS assay to identify small molecule agonists of the estrogen receptor alpha (ER-alpha) signaling pathway in the presence of an antagonist (AID 1259383; calls by dose curve; also: top concentration of the series differs between compounds; nearly all actives have a fitted effect of over 15% in size)
How it was run: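 VM7Luc4E2 cells (endogenous full-length ER-alpha, 4×ERE-luciferase) were precultured 5 days in phenol red-free medium with 10% charcoal-stripped FBS, given 10.0nM ICI-182,780 (final), then treated with compounds at 15 concentrations for 22hr at 37C; luminescence read with ONE-Glo.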

[15] = qHTS assay to identify small molecule agonists or antagonists of the thyroid stimulating hormone receptor (TSHR) signaling pathway - wild type cell line counter screen (AID 1259384; calls by dose curve)
How it was run: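 Counter screen in untransfected Hek293: compounds (15-point titration, triplicate) plus phosphodiesterase inhibitor Ro20-1724 added after 18 h plating; 30 min RT. Intracellular cAMP via competitive d2/cryptate immunoassay, 1 h incubation.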

[16] = target: Androgen receptor (Homo sapiens) (UniProt P10275); test: qHTS assay to identify small molecule antagonists of the androgen receptor (AR) signaling pathway using the MDA cell line in the presence of 0.5 nM R1881 (AID 1259243); also: nearly all actives have a fitted effect of over 50% in size
Chain of Androgen receptor (Homo sapiens) (P10275 whole entry, looked up): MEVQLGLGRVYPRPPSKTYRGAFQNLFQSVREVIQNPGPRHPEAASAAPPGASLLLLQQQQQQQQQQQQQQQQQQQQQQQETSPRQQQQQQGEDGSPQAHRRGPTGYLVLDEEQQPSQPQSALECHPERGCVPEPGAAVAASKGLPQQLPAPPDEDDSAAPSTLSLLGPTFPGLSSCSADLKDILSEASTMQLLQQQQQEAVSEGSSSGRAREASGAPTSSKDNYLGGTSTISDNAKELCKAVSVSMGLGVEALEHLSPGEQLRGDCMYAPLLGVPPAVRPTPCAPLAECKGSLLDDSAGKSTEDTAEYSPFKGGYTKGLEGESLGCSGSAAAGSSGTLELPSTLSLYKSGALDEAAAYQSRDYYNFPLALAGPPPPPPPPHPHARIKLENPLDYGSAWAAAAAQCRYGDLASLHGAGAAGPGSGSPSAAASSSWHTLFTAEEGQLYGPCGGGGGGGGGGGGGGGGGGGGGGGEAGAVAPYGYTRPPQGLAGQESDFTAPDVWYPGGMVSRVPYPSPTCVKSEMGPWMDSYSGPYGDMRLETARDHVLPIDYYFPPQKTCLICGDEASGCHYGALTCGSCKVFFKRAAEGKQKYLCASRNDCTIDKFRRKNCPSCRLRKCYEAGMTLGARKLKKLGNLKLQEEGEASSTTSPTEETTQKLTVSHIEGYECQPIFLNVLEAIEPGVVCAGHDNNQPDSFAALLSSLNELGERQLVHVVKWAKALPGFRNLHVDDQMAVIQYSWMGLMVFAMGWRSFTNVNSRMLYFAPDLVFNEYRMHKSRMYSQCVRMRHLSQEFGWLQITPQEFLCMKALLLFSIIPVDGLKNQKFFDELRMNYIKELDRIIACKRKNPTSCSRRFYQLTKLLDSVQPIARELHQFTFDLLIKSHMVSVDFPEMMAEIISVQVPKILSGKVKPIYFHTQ
How it was run: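 MDA-kb2 human breast carcinoma cells carrying an MMTV-luciferase reporter (AR- and GR-responsive) were plated, rested 5 hr at 37C, dosed with compounds, then stimulated with 0.5 nM R1881 (final) for 16 hr; luminescence was read after ONE-Glo.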

[17] = target: Androgen receptor (Homo sapiens) (UniProt P10275); test: qHTS assay to identify small molecule agonists of the androgen receptor (AR) signaling pathway in the presence of an antagonist (AID 1259381; calls by dose curve; also: nearly all actives have a fitted effect of over 15% in size)
How it was run: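 MDA-kb2 human breast carcinoma cells carrying an MMTV-luciferase reporter (AR- and GR-responsive) were treated with compounds at 15 concentrations plus 3.0uM final nilutamide for 16hr at 37C without CO2; luminescence was read after ONE-Glo addition.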

[18] = target: Thyrotropin receptor (Homo sapiens) (UniProt P16473); test: qHTS assay to identify small molecule antagonists of the thyroid stimulating hormone receptor (TSHR) signaling pathway (AID 1259385; calls by dose curve; also: nearly all actives have a fitted effect of over 20% in size)
Chain of Thyrotropin receptor (Homo sapiens) (P16473 whole entry, looked up): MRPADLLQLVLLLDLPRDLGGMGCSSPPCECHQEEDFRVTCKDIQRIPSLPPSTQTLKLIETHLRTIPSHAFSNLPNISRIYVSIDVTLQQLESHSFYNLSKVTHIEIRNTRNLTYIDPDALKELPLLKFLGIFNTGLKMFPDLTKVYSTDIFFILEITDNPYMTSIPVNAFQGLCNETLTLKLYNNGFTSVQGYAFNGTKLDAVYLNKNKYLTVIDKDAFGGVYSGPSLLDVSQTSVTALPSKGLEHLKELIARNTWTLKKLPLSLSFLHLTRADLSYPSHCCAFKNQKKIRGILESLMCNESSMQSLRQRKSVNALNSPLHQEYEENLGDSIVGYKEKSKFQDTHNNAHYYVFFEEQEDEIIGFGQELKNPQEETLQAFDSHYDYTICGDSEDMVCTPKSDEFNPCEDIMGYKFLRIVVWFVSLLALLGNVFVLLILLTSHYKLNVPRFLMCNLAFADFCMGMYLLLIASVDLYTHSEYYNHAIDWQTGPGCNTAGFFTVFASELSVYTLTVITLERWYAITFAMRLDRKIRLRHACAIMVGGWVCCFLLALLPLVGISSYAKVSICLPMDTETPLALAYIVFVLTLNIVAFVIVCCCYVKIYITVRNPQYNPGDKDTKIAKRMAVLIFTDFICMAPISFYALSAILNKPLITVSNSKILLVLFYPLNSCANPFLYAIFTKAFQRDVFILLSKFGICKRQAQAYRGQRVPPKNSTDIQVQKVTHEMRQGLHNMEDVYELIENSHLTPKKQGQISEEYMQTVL
How it was run: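 Antagonist mode: compound-treated TSHR-expressing HEK293 cells were stimulated with 1.5 ng/mL TSH (final) in presence of Ro20-1724 for 30 min at RT. HTRF cAMP detection after 1 h; each compound tested at 15 concentrations, triplicate.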

[19] = qHTS assay to identify small molecule antagonists of the androgen receptor (AR) signaling pathway using the MDA cell line in the presence of 0.5 nM R1881 - cell viability counter screen (AID 1259242); also: nearly all actives have a fitted effect of over 45% in size
How it was run: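 MDA-kb2 cells (human breast carcinoma, stably carrying MMTV-luciferase reporter) were exposed to compounds with 0.5 nM R1881 (final) for 16 hr at 37C, 0% CO2; viability then read as live-cell protease fluorescence (CellTiter-Fluor, 30 min) in the same wells.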

[20] = qHTS assay to identify small molecule phospholipidosis (PLD) inducers (AID 1259344; active = well fitted curve in the direction sought with a large enough effect; an effect the other way counts as inactive or inconclusive)
How it was run: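 Phospholipidosis is scored by imaging LipidTOX-stained pits in HepG2 cells exposed to compound for 24 h at 37 C; pit counts and integrated intensities per well and per cell serve as outputs.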

Measured: Potency

CC(=O)c1ccc2ccccc2c1
not listed: [16] | [17] | [18] | [19] | [20]
inactive: all other assays above

C=C(C)C(=O)OCC(O)CO (stereo not given)
not listed: [2] | [13] | [14] | [19] | [20]
inactive: all other assays above

CCOC(=O)CCC(=O)OCC
not listed: [1] | [16] | [17] | [20]
inactive: all other assays above

CCNC(=O)[C@@H]1CCCN1C(=O)[C@H](CCCN=C(N)N)NC(=O)[C@H](CC(C)C)NC(=O)CNC(=O)[C@H](Cc1ccc(O)cc1)NC(=O)[C@H](CO)NC(=O)[C@H](Cc1c[nH]c2ccccc12)NC(=O)[C@H](Cc1cnc[nH]1)NC(=O)[C@@H]1CCC(=O)N1 ([pGlu]HWSYGLRP-NHEt)
not listed: [1] | [16] | [17] | [18] | [20]
inactive: all other assays above

NC(=O)Cc1cccc2ccccc12
not listed: [1] | [2] | [14] | [16] | [17] | [20]
inactive: all other assays above

C[N+](C)(C)CCCCCCCCCC[N+](C)(C)C
not listed: [1] | [9] | [10] | [12] | [16] | [17]
inactive: all other assays above

NCCCC[C@H](N[C@@H](CCc1ccccc1)C(=O)O)C(=O)N1CCC[C@H]1C(=O)O
inactive: [19] | [20] | [3] | [4] | [5] | [6] | [7] | [8] | [11] | [12]

CC(N)C12CC3CC(CC(C3)C1)C2 (stereo not given)
not listed: [1] | [8] | [16] | [17]
inactive: all other assays above

C[C@@H]1CCC[C@H](C)N1
not listed: [1] | [2] | [14] | [16] | [17]
inactive: all other assays above
